# Laboratory results reported in PubChem BioAssay AID492956 (The Scripps Research Institute Molecular Screening Center, 2010).
# “And” between values parts separate entries of the source, which are not always exact repeats. Equal entries are not always repeated. Among all 340,000 compounds or so, about 3,300 (0.97%) were called active. The sample holds actives, similar compounds and a random draw of the others, so the mix is not that of the screen.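 The calls were made as follows: active = inhibition above the mean over all tested compounds plus 3 SD (cut at about 30% in these data); inactive = the rest.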
# Molecular target: Platelet-activating factor acetylhydrolase 2, cytoplasmic (Homo sapiens) (UniProt Q99487)
# Assay: inhibition of cytoplasmic PAF acetylhydrolase 2 – biochemical, fluorescence polarization, human, primary screen (AID 492956);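 also: inhibitors block probe labeling of enzyme so polarization drops; 0% = enzyme with DMSO and 100% = wells lacking PAFAH2 protein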
# Conditions: recombinant PAFAH2, FP-rhodamine activity probe, at 3.39 µM, active compounds read high
row,SMILES,inhibition
1,CCN(CC)CCCC(C)n1c2nc(=O)[nH]c(=O)c-2nc2cc(Cl)ccc21 (stereo not drawn),38.8% (active)
2,COc1ccccc1/C=C/C(=O)OCC(=O)NC1CCCCCC1,93.2% (active)
3,COc1ccccc1N1CC(O)=C(c2nc3ccccc3s2)C1=N,33.6% (active)
4,NC(=O)CSc1nnc(NC(=O)c2ccc3ccccc3c2)s1,1.32% (inactive)
5,COc1ccc(S(=O)(=O)N2CCC(C(=O)N3CCCC3)CC2)cc1C,-0.54% (inactive)
6,COc1ccc(OC)c(/C=C/C(=O)OCC(=O)Nc2ccc3c(c2)OCCO3)c1,43.7% (active)
7,CCCCN1C(=O)CCC(C(=O)O)C1c1ccc(OC)cc1 (stereo not drawn),-2.61% (inactive)
8,O=C(COC(=O)c1ccccc1)Nc1cccc(S(=O)(=O)N2CCOCC2)c1,37.7% (active)
9,CCO[C@@H]1OC(C(=O)NCc2nc3ccccc3[nH]2)=C[C@H](C2CCCCC2)[C@H]1CCCO,-12.7% (inactive)
10,O=S(=O)(c1ccc(Cl)cc1)c1nc(-c2ccco2)oc1N1CCCCC1,-0.15% (inactive)
11,S=C(NCc1ccco1)NCc1ccccc1Cl,2.25% (inactive)
12,Cc1cc(C)nc(NC(=O)c2cccc([N+](=O)[O-])c2)c1,-7.58% (inactive)
13,O=C(/C=C/c1ccccc1[N+](=O)[O-])OCC(=O)N1CCCC1,7.52% (inactive)
14,COC(=O)c1ccc(CN2CCC(CO)(Cc3ccc(OC)cc3)CC2)cc1,-1.13% (inactive)
15,O=C(COC(=O)c1ccc(Br)o1)NC12CC3CC(CC(C3)C1)C2,26.2% (inactive)
16,CC(=O)c1cccc(OCC(=O)OCC(=O)Nc2cc(S(=O)(=O)N3CCCCC3)ccc2C)c1,1.56% (inactive)
17,CCOC(=O)C1=C(N)N(c2ccc(C)cc2)C2=C(C(=O)CCC2)C1c1cccs1 (stereo not drawn),11% (inactive)
18,Cc1ccc(F)cc1S(=O)(=O)Nc1cccc(C(=O)N2CCCC(C(N)=O)C2)c1 (stereo not drawn),45.3% (active)
19,O=C(COC(=O)CCc1c[nH]c(=O)[nH]1)Nc1ccccc1Cl,1.19% (inactive)
20,CCCCCN1CC(O)=C(c2nc(-c3ccc(Cl)cc3)cs2)C1=N,-0.6% (inactive)
21,COc1ccccc1CNC(=O)COC(=O)CNS(=O)(=O)c1ccc(NC(C)=O)cc1,-2.61% (inactive)
22,COc1ccc(NC(=O)CC(NC(C)c2ccccc2)C(=O)O)cc1 (stereo not drawn),35.8% (active)
23,Cc1cc(C(=O)OCC(=O)Nc2ccc(F)c(F)c2)c(C)o1,81.8% (active)
24,NC(=O)CSC1=Nc2ccccc2C2=NC(CCC(=O)NCc3ccc(F)cc3)C(=O)N12 (stereo not drawn),1.37% (inactive)

row,SMILES,inhibition
1,CCn1cc(CN2CCN(CC(C)(C)C)C(CCO)C2)c2ccccc21 (stereo not drawn),1.37% (inactive)
2,COc1ccc(C(=O)COC(=O)c2nn(C)c(=O)c3ccccc23)c(OC)c1,1.19% (inactive)
3,CCC(C)N1C(=S)SC(C)(C)C1N(O)C(=O)NC1CCCCC1 (stereo not drawn),0.18% (inactive)
4,O=C(NCCS(=O)(=O)N1CCN(c2ccccc2F)CC1)c1ccc(Br)o1,-0.55% (inactive)
5,CC(C)NC(=O)NC(=O)COC(=O)c1ccc(NC(=O)CC#N)cc1,14.3% (inactive)
6,O=C(O)c1ccccc1N=N/C(=N/Nc1cc(S(=O)(=O)O)ccc1O)c1ccccc1,50.6% (active)
7,COc1ccc(C(=O)O/N=C(\N)Cc2ccc(Cl)cc2Cl)cc1OC,85.3% (active)
8,COc1ccc(/C=N/N(C)C2=NS(=O)(=O)c3ccccc32)cc1OC,31.8% (active)
9,CCn1c(CNC(=O)c2ccccc2)nnc1SCC(=O)N1CCN(c2ccccc2)CC1,-4.72% (inactive)
10,CCOc1ccc(C(=O)Nc2cccc(SC)c2)cc1,-11.9% (inactive)
11,O=C(COC(=O)/C=C/c1ccc(OC(F)F)cc1)NC1CCCCC1,59.9% (active)
12,O=C(NCc1ccc(F)cc1)C(c1ccccc1)N(C(=O)c1csnn1)C1CC1 (stereo not drawn),2.95% (inactive)
13,C=CCN(C(=O)c1cc(C)cc(C)c1)C1(C(=O)Nc2ccccc2)CCN(C(C)C)CC1,-2.17% (inactive)
14,COc1cc(C(=O)OCC(=O)NC(C)CCc2ccccc2)cc(OC)c1OC (stereo not drawn),5.21% (inactive)
15,Cc1ccc(-n2ncc3c(=O)n(-c4ccc(C)c(C)c4)c(-c4ccco4)nc32)cc1,-1.39% (inactive)
16,O=c1[nH]c(/C=C/c2cccc(Br)c2)nc2ccccc12,6.48% (inactive)
17,COCc1c(C(=O)OCc2c(C)noc2C)oc2ccccc12,-5.34% (inactive)
18,CN1C(=O)[C@H]2[C@@H](/C=C/c3ccccc3)N3C(=O)CN(Cc4ccc(-c5ccccc5)cc4)C(=O)[C@@]3(C)[C@H]2C1=O,6.34% (inactive)
19,C=CCOc1ccc(/C=C/C(=O)OCC(=O)NCC2CCCO2)cc1 (stereo not drawn),29.2% (inactive)
20,CC(OC(=O)CNC(=O)c1ccco1)C(=O)Nc1ccc(Cl)cn1 (stereo not drawn),-0.78% (inactive)
21,Cc1ccc(OCC(=O)N2CCN(S(=O)(=O)c3ccc(Cl)s3)CC2)cc1C,6.03% (inactive)
22,COCCCN1C(=O)C(=O)/C(=C(/O)c2ccc(S(=O)(=O)N3CCOCC3)cc2)C1c1ccc(F)cc1 (stereo not drawn),1.52% (inactive)
23,O=C1COc2ccc(C(=O)COC(=O)CCOc3ccccc3)cc2N1,0.36% (inactive)
24,COc1ccc(NS(=O)(=O)c2cc(NC(=O)C3CCCCC3)ccc2N2CCOCC2)cc1,0.82% (inactive)

row,SMILES,inhibition
1,COCCCn1c(SCC(=O)Nc2oc(C)c3c(C)n[nH]c(=O)c23)nc2sc3c(c2c1=O)CCC3,-2.08% (inactive)
2,N/C(Cc1ccc([N+](=O)[O-])cc1)=N\OC(=O)C1CCCCC1,18.1% (inactive)
3,COc1ccccc1-n1ccnc(SCC(=O)NC2CCCCC2)c1=O,-2.23% (inactive)
4,CC(NC(=O)c1ccccc1)C(=O)Nc1ccccc1 (stereo not drawn),-1.79% (inactive)
5,COc1ccc(C(=O)ON=C2c3ccccc3-c3ccccc32)cc1OC,72.8% (active)
6,CN(Cc1ccccc1)C(=O)C(=O)c1cn(CC(=O)N2CCCC2)c2ccccc12,5.94% (inactive)
7,Cc1ccc(NC(=O)COC(=O)CNC(=O)c2ccc(Cl)cc2Cl)cc1S(=O)(=O)N1CCOCC1,-3.69% (inactive)
8,O=C(NCc1ccccc1)C1C(=O)N(Cc2ccccc2)C(=O)C1C1(O)CCCC1 (stereo not drawn),3.41% (inactive)
9,O=C(Nc1nnc(SCc2ccccc2Cl)s1)c1cccc([N+](=O)[O-])c1,32.2% (active)
10,O=C(c1c(F)cccc1F)N1CCN(c2ncc(Br)cn2)CC1,9.7% (inactive)
11,Cc1cn(C2CC(O)C(CO)O2)c(=O)n(CCCc2ccccc2)c1=O (stereo not drawn),-0.23% (inactive)
12,C=C1c2cccc(OC)c2O[C@H](C(=O)OCC)[C@@H]1CCCCCC,2.29% (inactive)
13,O=C(COC(=O)[C@H](Cc1ccccc1)NC(=O)c1cccs1)Nc1cc(F)ccc1F,4.42% (inactive)
14,O=C(COC(=O)c1ncc(Cl)c(Cl)c1Cl)NCc1cccs1,-5.72% (inactive)
15,COCCNC(=O)CN(Cc1ccco1)C(=O)CCC(=O)Nc1nccs1,-1% (inactive)
16,CCOC(=O)C1=C(c2ccccc2)O/C(=C(/C(=O)OC)C(F)(F)F)S1,1.19% (inactive)
17,COc1ccc(C(=O)OCC(=O)NCCCc2ccccc2)cc1OC,55.4% (active)
18,O=C(COC(=O)c1cccnc1Cl)Nc1ccc(S(=O)(=O)N2CCOCC2)cc1,-2.28% (inactive)
19,COc1cccc(NC(=O)COC(=O)/C=C/c2ccco2)c1,71.4% (active)
20,O=C(O)Cc1csc(-c2cccc(Oc3ccccc3)c2)n1,3.06% (inactive) and 0.17% (inactive)
21,COC(=O)C1=C(C)NC(=S)NC1c1ccc(OCC(=O)N2CC(C)OC(C)C2)c(OC)c1 (stereo not drawn),-0.58% (inactive)
22,Oc1ccccc1C1=NN(c2ccccc2)C(c2ccccc2)C1 (stereo not drawn),2.45% (inactive)
23,COc1ccc(C(=O)C2CCCN(C(=O)c3cnsn3)C2)c(C)c1 (stereo not drawn),-5.08% (inactive)
24,CC(=O)Nc1ccc(C(=O)OCC(=O)Nc2ccc([N+](=O)[O-])cc2C(F)(F)F)cc1,40.5% (active)

row,SMILES,inhibition
1,Cc1ccc(C)c(NC(=O)C2Cc3ccccc3CN2C(=O)OCc2ccccc2)c1 (stereo not drawn),5.89% (inactive)
2,C/C=C/C=C/C(=O)OCC(=O)Nc1ccc(Cl)cc1,86.5% (active)
3,C/C=C/C(=O)OCc1csc(CC(=O)Nc2ccccc2C)n1,2.3% (inactive)
4,CSCCC(NC(=O)c1ccco1)C(=O)OCC(=O)Nc1ncc(Cl)c(C)c1Cl (stereo not drawn),0.63% (inactive)
5,O=[N+]([O-])c1ccc(Oc2ccc(F)cc2Br)c2ccncc12,-2.87% (inactive)
6,Cc1ccc(/C=C/C(=O)OCC(=O)NCc2ccc(Cl)cc2)o1,53% (active)
7,O=C(c1cccnc1)N(Cc1ccccc1)C(=O)c1cccnc1,3.92% (inactive)
8,COc1ccccc1NC(=O)COC(=O)c1ccccc1SCC(=O)N1CCCC1,16.2% (inactive)
9,CC(C)(C)c1ccc(Cn2nnc3c(=O)[nH]c(C4CCCN(C(=O)c5ccco5)C4)nc32)cc1 (stereo not drawn),-1.16% (inactive)
10,CCCOc1ccc(NC(=O)CC2C(=O)N(C)C(=S)N2Cc2ccc3c(c2)OCO3)cc1 (stereo not drawn),-2.75% (inactive)
11,CCC(C)c1ccc(NC(=S)N2CCCC2)cc1 (stereo not drawn),-2.78% (inactive)
12,Cc1cccc(NS(=O)(=O)c2ccc(C(=O)NCC(C)(C)N3CCOCC3)cc2)c1C,-5.69% (inactive)
13,Cc1ccc2nc(COc3ccc(N(C)S(=O)(=O)c4ccccc4)cc3)cc(=O)n2c1,8.78% (inactive)
14,CCOc1cccc(/C=N/N2C(=O)CSC2=S)c1O,21.4% (inactive)
15,Clc1ccc(-c2nc3ccccn3c2CN2CCSCC2)cc1,3.86% (inactive)
16,CCc1ccc(C(=O)COC(=O)c2ccco2)cc1,9.26% (inactive)
17,Cc1c(CN2CCC(CO)(CCOc3ccccc3)CC2)[nH]c2ccc(Cl)cc12,-1.75% (inactive)
18,O=c1oc2ccccc2c(NC2CCCCC2)c1NS(=O)(=O)c1ccc(Cl)cc1,5.54% (inactive)
19,CC(Nc1ccc([N+](=O)[O-])cc1[N+](=O)[O-])c1ccccc1 (stereo not drawn),4.73% (inactive)
20,Cc1cc(C(=O)N2CCN(c3ccccn3)CC2)c(C)o1,-1.14% (inactive)
21,COc1ccc(N(Cc2cc3ccc(C)cc3[nH]c2=O)S(=O)(=O)c2ccccc2)cc1,1.35% (inactive)
